“And” between values parts separate entries of the source, which are not always exact repeats. Equal values may be shown once. Values without a mark were called inactive. Results filed as inconclusive are left out. Some structures have more than one record in an assay (separate samples or runs), and their calls can disagree. The source made the active and inactive calls. Unless noted, the call rests on the fitted dose curve; in most records, active means well fitted inhibition curve with a large enough effect; inconclusive means small, poorly fitted or top-dose-only effect; inactive means flat fitted curve, though single readings scatter.

The results in this text go back to PubChem BioAssay (NCATS).

Experiment [1] is described as follows: Drug repurposing screens with cells derived from glioblastoma tumor samples (AID 1345199). Further: nearly all actives have a fitted effect of over 40% in size. Further: potency means the concentration at half of the fitted maximal effect. On activity, negative = cell killing: on the % scale 0 is the no-effect control and ±100 the full control effect. The following applies: GBM patient neurospheres viability, ATP luminescence, 48 h. An outline of the steps:
(§1)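 Four patient lines of CD133+ GBM neurospheres were screened at several concentrations; hits were retested in those lines plus three slower-growing GBM lines, using 48-hour treatment and ATP-based viability.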

The next experiment has as its system astro (control astrocytes). The experiment is described as above. Conditions: viability, ATP luminescence, 48 h; series mostly up to 45.9 µM. An outline of the steps: as §1
The target in experiment [2] is Nuclear receptor subfamily 1 group I member 2 (Rattus norvegicus) (UniProt Q9R1A7). As to the kind of experiment: qHTS assay for small molecule activators of the rat pregnane X receptor (rPXR) signaling pathway (AID 651751; call rule not given here; further: 0% is about no effect). The following applies: rPXR reporter cells, luciferase (One-Glo), 24 h.
The nature of experiment [3]: qHTS assay for small molecule activators of the human pregnane X receptor (PXR) signaling pathway (AID 720659; call rule not given here; further: 0% is about no effect). Conditions: DPX-2 HepG2 CYP3A4-luciferase, 24 h; series mostly up to 92.3 µM. (In general: qHTS replaces the single test concentration by a dilution series.)
Where [4] appears, read: at 45.9 µM (top of the series), tumour line B.
Where [5] appears, read: at 45.9 µM (top of the series), tumour line D.
The mark [6] stands for this setting: at 46.1 µM (top of the series), tumour line C.
The mark [7] stands for this setting: at 46 µM (top of the series), tumour line A.

Sequence of Nuclear receptor subfamily 1 group I member 2 (Rattus norvegicus) (Q9R1A7 whole entry, looked up): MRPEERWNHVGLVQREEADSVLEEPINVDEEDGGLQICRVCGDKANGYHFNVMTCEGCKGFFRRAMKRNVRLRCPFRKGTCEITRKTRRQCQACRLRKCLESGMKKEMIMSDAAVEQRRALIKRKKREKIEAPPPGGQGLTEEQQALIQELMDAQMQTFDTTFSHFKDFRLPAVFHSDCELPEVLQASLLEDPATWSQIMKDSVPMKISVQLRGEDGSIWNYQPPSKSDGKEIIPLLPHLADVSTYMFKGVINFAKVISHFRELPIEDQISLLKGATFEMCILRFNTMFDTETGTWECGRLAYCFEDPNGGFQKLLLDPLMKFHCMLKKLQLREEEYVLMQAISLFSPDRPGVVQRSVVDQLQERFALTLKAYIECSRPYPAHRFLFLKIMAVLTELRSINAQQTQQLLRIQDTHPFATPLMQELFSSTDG

Turning to `CC(CN(C)C)CN1c2ccccc2S(=O)(=O)c2ccccc21` (configuration not stated), the activity, negative = cell killing is -1.87% in experiment [1] (setting [4]), -21.7% in experiment [1] (setting [5]) and 14.3% in experiment [1] (setting [6]). Further, the Potency in experiment [1] (tumour line A) is 17.8 µM (active). Also, the Potency entry in the experiment on astro was “inactive”.
For the molecule `O=C(CO)[C@@H](O)[C@H](O)[C@H](O)CO`, the activity, negative = cell killing is -6.93% in experiment [1] (setting [4]), 1.86% in experiment [1] (setting [5]), -24.2% in experiment [1] (setting [7]) and 19% in experiment [1] (setting [6]). Also, the Potency entry in the experiment with astro was “inactive”.
Regarding `COC[C@H](c1ccc(C(F)(F)F)cc1)N1CCN(C2(C)CCN(C(=O)c3c(C)ncnc3C)CC2)C[C@H]1C`, the activity, negative = cell killing in experiment [1] (setting [4]) is -1.49%; in experiment [1] (setting [5]) it was -13.4%; in experiment [1] (setting [6]) it was 5.67%. In experiment [1] (tumour line A), the Potency is 11.2 µM (active). Further, in the experiment with astro, the Potency entry was “inactive”.
For the molecule `CCCC1([C@H](O)C/C=C/[C@H]2[C@H](O)CC(=O)[C@@H]2CCCCCCC(=O)OC)CCC1`, the activity, negative = cell killing in experiment [1] (setting [4]) was 0.947%; in experiment [1] (setting [5]), -12.7%; in experiment [1] (setting [6]), -22%. Moreover, in experiment [1] (tumour line A), the Potency is 20 µM (active). Besides, in the experiment on astro, the Potency entry is “inactive”.
For `CCOC(=O)[C@H](CCc1ccccc1)N[C@@H](C)C(=O)N1CC2(C[C@H]1C(=O)O)SCCS2`, the activity, negative = cell killing was -13.1% in experiment [1] (setting [4]), 3.06% in experiment [1] (setting [5]), -27.1% in experiment [1] (setting [7]) and 2.21% in experiment [1] (setting [6]). Besides, the Potency result in the experiment on astro was “inactive”.
For the molecule `C/C(=C(/CCO)SSCC1CCCO1)N(C=O)Cc1cnc(C)nc1N` (configuration not stated), the activity, negative = cell killing is -8.31% and -21.8% in experiment [1] (setting [4]); -10.4% and -21.6% in experiment [1] (setting [5]); -12.1% and -0.697% in experiment [1] (setting [6]). In experiment [1] (tumour line A), the Potency is 25.1 µM (active).
Turning to `CCCC(=O)N1CCCN(c2nc(N)c3cc(OC)c(OC)cc3n2)CC1`, the activity, negative = cell killing is -1.44% in experiment [1] (setting [4]), -2.77% in experiment [1] (setting [5]) and 14.2% in experiment [1] (setting [6]). In experiment [1] (tumour line A), the Potency was 17.8 µM (active). In addition, in the experiment with astro, the Potency result is “inactive”.
Regarding `CN=C(NC)NCc1ccccc1`, the activity, negative = cell killing in experiment [1] (setting [4]) is -3.78%; in experiment [1] (setting [5]), 7.26%; in experiment [1] (setting [6]), -3.39%. Also, in the experiment on astro, the Potency entry is “inactive”.
Regarding `CC1(C)S[C@@H]2[C@H](NC(=O)C(C(=O)Oc3ccc4c(c3)CCC4)c3ccccc3)C(=O)N2[C@H]1C(=O)O` (some centres not stated), the activity, negative = cell killing in experiment [1] (setting [4]) is -10.7%; in experiment [1] (setting [5]), -5.29%; in experiment [1] (setting [7]), -6.42%; in experiment [1] (setting [6]), 7.9%. In addition, in the experiment on astro, the Potency result is “inactive”.
Take `CC(=O)S[C@@H]1CC2=CC(=O)CC[C@]2(C)[C@H]2CC[C@@]3(C)[C@@H](CC[C@@]34CCC(=O)O4)[C@H]12`: the activity, negative = cell killing in experiment [1] (setting [4]) is -27.2%; in experiment [1] (setting [5]), -26.7%; in experiment [1] (setting [6]), -22.4%. The Potency in experiment [1] (tumour line A) is 10 µM (active). Besides, the Potency entry in the experiment with astro was “inactive”.
Regarding `CS(=O)(=O)Nc1cc2occ(NC=O)c(=O)c2cc1Oc1ccccc1`, the activity, negative = cell killing was -8.06% in experiment [1] (setting [4]), -12.9% in experiment [1] (setting [5]), -16.3% in experiment [1] (setting [7]) and 0.0891% in experiment [1] (setting [6]). Also, in the experiment on astro, the Potency entry is “inactive”.
Consider `C=Cc1ccccc1`, for which the activity, negative = cell killing in experiment [1] (setting [4]) was -11.1%; in experiment [1] (setting [5]), 3.17%; in experiment [1] (setting [7]) it was -1.65%; in experiment [1] (setting [6]), 3.42%. In addition, the Potency entry in the experiment with astro is “inactive”. Besides, the max response in experiment [2] is 2.91% and 3.44%. Moreover, in experiment [3], the result was inactive.
For the molecule `C[C@H](CSC(=O)c1ccccc1)C(=O)N1C[C@@H](Sc2ccccc2)C[C@H]1C(=O)O`, the activity, negative = cell killing in experiment [1] (setting [4]) is -6.07%; in experiment [1] (setting [5]), 2.27%; in experiment [1] (setting [7]), -16.6%; in experiment [1] (setting [6]), -10.8%. In addition, the Potency entry in the experiment on astro was “inactive”.
With `C[C@@H]1C[C@H]2C3C[C@H](F)C4=CC(=O)C=CC4(C)[C@@]3(F)[C@@H](O)CC2(C)[C@@]1(O)C(=O)COC(=O)C(C)(C)C` (some centres not stated), the activity, negative = cell killing is -6.93% in experiment [1] (setting [4]), -10.7% in experiment [1] (setting [5]) and 2.01% in experiment [1] (setting [6]). Also, the Potency in experiment [1] (tumour line A) was 12.6 µM (active). Further, the Potency entry with astro is “inactive”.
Consider `CN(C)Cc1ccccc1`, for which the activity, negative = cell killing in experiment [1] (setting [4]) was -9.24%; in experiment [1] (setting [5]), 4.8%; in experiment [1] (setting [7]) it was -29.4%; in experiment [1] (setting [6]), -2.01%. Also, in the experiment on astro, the Potency result is “inactive”. In addition, in experiment [2], the max response is 2.69%. For the same molecule, in experiment [3], the result was inactive.
